# The full list was thinned out, with hits kept by preference.
# Dicer inh: human Dicer pre-microRNA cleavage inhibition; Q9UPY3; AID 1347074; z-score at 25 µM; cat-ELCCA pre-miR-21 Dicer processing, chemiluminescence; active compounds read high; 47,000 compounds, 6% hits; in the data active = z-score above about 3, passing the limit was not always enough;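 note: plate controls were vehicle for no effect and no enzyme for full effect; higher signal means more uncleaved substrate so more Dicer inhibition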
# The depositor's hits bear a star.
SMILES,Dicer inh
CSc1nc2cc(C)nn2c(-c2ccccc2Cl)c1C#N,5.2*
CC(C)OC(=O)C1C(=O)CC(C)(O)C(C(=O)OC(C)C)C1c1ccccc1 (centres undefined),-0.67
Cc1ccc(Cn2ncc(Br)c2/C=N/NC(=S)NC(C)(C)C)cc1,-0.09
COc1ccc(N2CCN(c3oc(COc4ccc(Cl)cc4)nc3C#N)CC2)cc1,0.4
COc1cc(CN2CCN(Cc3cccc4ccccc34)CC2)cc(OC)c1,3.7*
Cc1nn(C)c(NNC(=O)C(C)(C)C)c1[N+](=O)[O-],-0.32
O=c1nc(Nc2ccccc2)c2ccccc2[nH]1,1.6
COc1ccccc1N1CCN(CCN2C(=O)CC3(CCCC3)CC2=O)CC1,-0.29
C=CCOc1cccc(C2c3c(oc4ccccc4c3=O)C(=O)N2c2nc(C)c(C(=O)OC)s2)c1 (centres undefined),-2.6
CCOC(CN(c1ccc(F)cc1)S(=O)(=O)c1ccc(F)cc1F)OCC,-2.1
Cc1cc2n(n1)C(c1cccc(Cl)c1)Nc1c(C)cccc1-2 (centres undefined),6.2*
O=C(O)CCSc1n[nH]c2nc3ccccc3n12,-1.2
CCOC(=O)c1ncoc1-c1cccc(C(F)(F)F)c1,-0.3
C=CCC(C(=O)N1CCc2ccccc21)C(=O)N1CCc2ccccc21,-0.15
O=C(O)CC12OC3C4C5CC(C6C5C3C61)C42 (centres undefined),-1.1
CCOC(=O)c1cc(C)n(-c2ccc(-c3csnn3)cc2)c1C,2.6
CCOC(=O)N1CCN(C(=O)CSc2ncccn2)CC1,0.08
O=C(CCC1CCCC1)N1CCN(S(=O)(=O)c2ccc3ccccc3c2)CC1,3.1*
Clc1ccccc1-n1ncnc1-c1ccc(Br)cc1,-0.53
CCCN1CN=C(NS(=O)(=O)c2ccc(C)cc2)NC1,0.67
Cc1cc(-c2nnc(C(F)(F)F)o2)ccc1[N+](=O)[O-],-1.8
Cc1ccc2nc(C)cc(N3CCOCC3)c2c1,4.4*
CCOc1ccc(C2c3c(n(C)c(=O)n(C)c3=O)N=C3c4ccccc4C(=O)C32)cc1 (centres undefined),-0.66
Cc1nn2c(=O)/c(=C/c3ccc(Cl)cc3Cl)sc2nc1=O,-0.2
CCN(CC)Cc1cc(C(C)C)c(O)c(C(C)C)c1,4.1*
SMILES,Dicer inh
C=CCOC(Cn1ccnc1)c1ccc(Cl)cc1Cl (centres undefined),-0.48
CCCCOc1cccc(C2c3c(oc4ccccc4c3=O)C(=O)N2c2ccccn2)c1 (centres undefined),3.2*
COc1ccc(NC(C)=O)c(NC(=O)c2c(-c3ccccc3Cl)noc2C)c1,-0.15
CCOC(=O)C1=C(N)Oc2cc(O)ccc2C1c1ccccc1 (centres undefined),0.12
Clc1ccccc1-c1nnc(-c2ccncc2)o1,-0.28
CCCN1C(=O)C2(/C(=C(/O)c3ccc(C)cc3)C(=O)C(=O)N2CCOC)c2ccccc21 (centres undefined),1.2
CCOC(=O)C1=C(C)NC(C)=C(C(=O)OCC)C1,0.2
Cc1cc(C)c2nc(Nc3nc4ccccc4c(=O)[nH]3)nc(C)c2c1,3
O=C(C1CCCCC1)N1CC(=O)N2CCc3ccccc3C2C1 (centres undefined),9.8
COc1ccc(Cl)cc1NS(=O)(=O)c1ccc(F)cc1,1.6
C(=N\Nc1ncnc2c1cnn2-c1ccccc1)/c1cccnc1,1.5
CCOC(=O)/C(C#N)=C/Nc1ccc2oc(=O)c(NC(C)=O)cc2c1,-1.7
O=C1C2ON(c3ccccc3)C(c3cc(Br)ccc3O)C2C(=O)N1c1ccccc1 (centres undefined),4.7*
FC(F)(F)c1cnc(NCc2cccnc2)c(Cl)c1,0.67
CC(C)N1CC(COc2ccc(Cl)cc2Cl)OC1=O (centres undefined),-0.76
O=C(CSc1nc2ccccc2[nH]1)Nc1ncccn1,0.74
O=C1CC(c2ccccc2)CC(O)=C1C=Nc1ccccc1Cl (centres undefined),1.8
CC(C)(C)c1ccc(NC(=O)Nc2sccc2-n2cccc2)cc1,6.4*
CCOC(=O)c1c(C)n(-c2ccccc2)c2ccc(OC(=O)c3cccnc3SCC)cc12,-0.1
O=C1N=C(c2ccccc2)C(c2ccccc2)N1 (centres undefined),2.9
Cc1cccc(Oc2c(C(F)(F)F)oc3cc(OCC(=O)OC(C)C)ccc3c2=O)c1,-0.41
CCOC(=O)C1=C(NC2CCN(Cc3ccccc3)CC2)C(=O)N(C(C)(C)C)C1,-4.2
Cc1ccc(-c2nc(/N=C/NOC(=O)c3ccc([N+](=O)[O-])cc3)sc2C)cc1Cl,3.6*
CC(C)(C)c1cc2nc(N)nc(N)n2n1,-0.2
COc1ccccc1NC(=S)NCC(C)(C)C(=O)O,-0.71
SMILES,Dicer inh
Cc1cc(C)nc(N2CCN(C(=O)CSc3nc4ccccc4nc3N3CCOCC3)CC2)n1,1.2
COc1cccc(C2Oc3ccccc3C3CC(c4cccs4)=NN32)c1OC (centres undefined),20*
CCCc1nnc2c3c4c(sc3ncn12)CC(C)CC4 (centres undefined),4.8*
COCCCNc1sc(S(=O)(=O)c2ccc(C)cc2)nc1S(=O)(=O)c1ccc(C)cc1,-1.3
Fc1ccc(Cn2nnc3ccccc32)cc1,2.6
CCOc1ccc(Cl)cc1S(=O)(=O)n1cc(C)nc1CC,-2.5
Nc1ccc(-c2cc(C(=O)O)c3ccccc3n2)cc1,-1.1
Cc1oc(S(=O)(=O)N(C)C)cc1C(=O)O,-2
CCOc1ccc(-c2cc(OC(=O)c3ccc(F)cc3)c3c(C)oc(C)c3c(=O)c2)cc1,-1.4
Cn1ncc2c(Sc3ccc(Cl)cc3)ncnc21,-3.1
COc1ccc(NC(=O)CC(C)(C)CC(=O)O)cc1OC,-2.9
OCCCCCCN(Cn1nnc2ccccc21)Cn1nnc2ccccc21,0.54
CCOC(=O)N1CCC(Nc2nc(OC)nc(OC)n2)CC1,0.24
Cc1cc(=O)n(C(NC(=O)c2ccccc2)C(=O)c2ccccc2)cn1 (centres undefined),1.8
Cc1ccc(S(=O)(=O)NNC(=O)c2sccc2N(C)C)cc1,-0.1
COc1ccc(CCC(=O)CCc2ccc(OC)cc2)cc1,5.7
CN(Cc1ccccc1)C(=O)c1cc2n(n1)C(C(F)(F)F)CC(c1ccccc1)N2 (centres undefined),3*

# Screening data as filed in PubChem.
